Common to all, as to type: functional
Experiment [1] has as its system Plasmodium falciparum. The experiment is described as follows: GSK_TCMDC: Inhibition of Plasmodium falciparum 3D7 in whole red blood cells, using parasite LDH activity as an index of growth. Test compounds present at 2uM.
Experiment [2] relates to Plasmodium falciparum. The experiment is described as follows: GSK_TCMDC: Inhibition of Plasmodium falciparum Dd2 in whole red blood cells, using parasite LDH activity as an index of growth. Test compounds present at 2uM.
The next experiment relates to HepG2. Description: GSK_TCMDC: Percent inhibition of human HepG2 cell line. Test compounds present at 10uM.

In the case of `Cc1cccc(CN2CCCN(Cc3ccc(C(=O)Nc4ccc(Cl)cc4)cc3)CC2)c1.O=C(O)C(F)(F)F`, the values for the Inhibition with Plasmodium falciparum [1], with Plasmodium falciparum [2] and in the experiment with HepG2 were 92%, 17% and 54%, respectively.
The like results for `COc1ccc2nccc([C@@H](O)CN3CCC(NCc4cc5oc(=O)[nH]c5cc4Cl)CC3)c2c1.O=C(O)C(=O)O` were, in that order, 100%, 91% and 1%.
Taken in the same sequence, the figures for `CCN(CCO)CCc1cccc(Nc2nccc(-c3c(-c4ccc(NC(=O)C(C)(C)C)cc4)nn4ccccc34)n2)c1.Cl` were 100%, 96% and 62%.
The like results for `COc1ccc2c(c1)OC(C)(C)CC2=NOS(=O)(=O)c1ccc(C)cc1` were, in that order, 97%, 12% and 10%.
Regarding `COc1ccccc1-n1ccnc1SCC(=O)Nc1cc(C(F)(F)F)ccc1Cl`, the Inhibition in the experiment with Plasmodium falciparum [1] is 97%; in the experiment with Plasmodium falciparum [2], 97%; in the experiment on HepG2 it was 0%.
On to `Cc1cc(N(C)CCN(C)C)nc(Nc2ccc(Br)cc2)n1`, for which the Inhibition was found to be 97% with Plasmodium falciparum [1], 23% with Plasmodium falciparum [2] and 7% with HepG2.
The like results for `COc1cc2c(cc1CCNCCCCNCCc1cc3c(cc1OC)CCCC3)CCCC2.CS(=O)(=O)O` were, in that order, 100%, 36% and 100%.
Taken in the same sequence, the figures for `CN(C)CCCN1CCN(C(=O)c2cc3cc(-c4ccccc4)ccc3n2S(=O)(=O)c2ccccc2)CC1` were 100%, 94% and 32%.
Taken in the same sequence, the figures for `Cc1ccccc1Nc1nc(NCCc2ccccc2)nc2ccccc12` were 82%, 18% and 32%.
Turning to `Cc1cnc(Nc2ccccc2)nc1NCCC(=O)Nc1ccccc1.O=C(O)C(F)(F)F`, the Inhibition in the experiment with Plasmodium falciparum [1] is listed as 89%; with Plasmodium falciparum [2] it was 7%; in the experiment on HepG2 it was 10%.
The like results for `Oc1cccc(Nc2nc(NCc3ccco3)c3ccccc3n2)c1` were, in that order, 100%, 74% and 9%.
The like results for `CC(=O)Nc1ccc(CN2CCC(CNC(=O)c3cc(-c4cccc(C(F)(F)F)c4)cs3)C2)cc1.O=C(O)C(F)(F)F` (stereo not given) were, in that order, 97%, 3% and 24%.
The like results for `Cl.O=S(=O)(Nc1cc2c(cc1OCCCN1CCCCC1)CCNCC2)c1ccc(-c2ccc(Cl)cc2)cc1` were, in that order, 100%, 19% and 77%.
Take `COc1ccccc1C(C)NCC(=O)Nc1ccccc1Sc1ccccc1` (stereo not given): the values for the Inhibition in the experiment on Plasmodium falciparum [1], in the experiment with Plasmodium falciparum [2] and in the experiment on HepG2 were 89%, 7% and 0%, respectively.
The like results for `CC1c2cccc(O)c2CCN1CCc1ccc(Cl)c(Cl)c1.Cl` (stereo not given) were, in that order, 100%, 99% and 18%.
The like results for `Br.CC(C)(C)c1ccc(Cn2c(=N)n(CC(=O)c3ccc(-c4ccccc4)cc3)c3ccccc32)cc1` were, in that order, 98%, 50% and 63%.
The like results for `COc1ccccc1C(C)NCC(=O)Nc1cc(C(F)(F)F)ccc1Cl` (stereo not given) were, in that order, 97%, 85% and 4%.
On to `COc1cccc(C23NC(=Nc4nc5ccccc5[nH]4)NC2(c2cccc(OC)c2)NC(=Nc2nc4ccccc4[nH]2)N3)c1` (stereo not given), for which the values for the Inhibition with Plasmodium falciparum [1], in the experiment on Plasmodium falciparum [2] and with HepG2 were 100%, 99% and 0%, respectively.
With `COc1ccc2ncc(F)c(CCN3CC(O)C(CNCc4ccccc4)C3)c2n1.Cl` (stereo not given), the Inhibition is 89% in the experiment on Plasmodium falciparum [1], 22% in the experiment with Plasmodium falciparum [2] and 19% with HepG2.
On to `O=C(/C=C/c1ccc(Cl)c(Cl)c1)NCCCCCN1CCN(C(=O)Nc2ccc(Cl)c(C(F)(F)F)c2)CC1`, for which the Inhibition with Plasmodium falciparum [1] was 100%; with Plasmodium falciparum [2] it was 0%; in the experiment on HepG2, 22%.
Take `CCCCCCN1CCC(NCc2ccc(C)cc2)CC1.O=C(O)C(F)(F)F`: the Inhibition is on record as 93% in the experiment with Plasmodium falciparum [1], 4% in the experiment on Plasmodium falciparum [2] and 16% in the experiment on HepG2.
The like results for `CC1CN(Cc2cccc(F)c2)CCN1c1ccc(NC(=O)c2cccs2)cc1.O=C(O)C(F)(F)F` (stereo not given) were, in that order, 96%, 96% and 0%.
The like results for `COc1cc(C(=O)NC2CCN(Cc3ccccc3)CC2)ccc1-c1nc2cc(Cl)c(C)cc2[nH]1` were, in that order, 99%, 97% and 0%.
The like results for `CC(C)NC(C)(C)CN(Cc1ccc(-c2ccc(C(F)(F)F)cc2)cc1)C(=O)Cn1c(CCc2cccc(F)c2F)nc(=O)c2ccccc21` were, in that order, 94%, 68% and 44%.
As for `CC(Cc1ccc(OCCCCOc2ccccc2)cc1)NCCc1ccc(Oc2ccccc2)cc1` (stereo not given), the Inhibition with Plasmodium falciparum [1] was determined as 89%; in the experiment on Plasmodium falciparum [2] it was 95%; in the experiment with HepG2 it was 99%.
On to `Cc1cccc2nc(-c3ccc(-c4cccc(NC(=O)c5cccc(C(N)=O)c5)c4)cc3)[nH]c12`, for which the figures for the Inhibition in the experiment with Plasmodium falciparum [1], with Plasmodium falciparum [2] and in the experiment on HepG2 were 84%, 87% and 14%, respectively.
For `CCCCCN1CCCC1CNS(=O)(=O)c1cccc(C(=O)Nc2cccc(C#N)c2)c1.O=C(O)C(F)(F)F` (stereo not given), the Inhibition in the experiment on Plasmodium falciparum [1] is on record as 90%; in the experiment with Plasmodium falciparum [2], 7%; in the experiment with HepG2, 19%.
The like results for `CCOc1cc(C(=O)NCCc2ccc(Cl)c(Cl)c2)ccc1-c1nc2cc(Cl)ccc2[nH]1` were, in that order, 100%, 47% and 9%.
The like results for `CC(C)N1CCC(N(Cc2ccc(-c3ccc(Cl)cc3)cc2)C(=O)Cn2c(CCc3cccc(F)c3F)nc(=O)c3ccccc32)CC1.O=C(O)C(O)C(O)C(=O)O` were, in that order, 86%, 70% and 61%.
On to `CC[C@H](C)CNC(=O)c1cncc(-c2ccc(CN3CCC(N4CCCC4)CC3)cc2)c1.O=C(O)C(F)(F)F`, for which the Inhibition in the experiment on Plasmodium falciparum [1] stood at 100%; in the experiment on Plasmodium falciparum [2], 100%; in the experiment on HepG2, 0%.

What is called Inhibition is the change of the read-out against control, counted positive when it falls.

The record behind these values is ChEMBL document CHEMBL1157539, “Thousands of chemical starting points for antimalarial lead identification” (Nature, 2010).
